RE007 growth inh: less growth of the S. pombe RE007 Vpr strain; S. pombe RE007 Vpr strain, BacTiter-Glo ATP luminescence, 24 h; Potency, µM (highest dose often 92.2 µM), without a hit: at the highest dose activity change, negative = less growth, most hits filed as inhibitors; actives 0.21% (n = 360,000); active means well fitted falling curve with a large enough effect; inconclusive means small, poorly fitted or top-dose-only effect; inactive means no such curve, though single readings can be large or run the other way; further: on the % scale 0 is the no-effect control and ±100 the full control effect; nearly all actives have a fitted effect of over 50% in size
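Fission yeast RE007 carrying one integrated HIV-1 vpr copy, seeded at OD 0.01 in PMG+AL medium with 23 nL pinned compound. Grown 24 h at 30 degrees; viability read by BacTiter-Glo luminescence after 5 min.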
Sm TGR block: S. mansoni TGR enzyme inhibition | Q962Y6 | actives 3% (n = 360,000) | purified TGR, DTNB reduction, TNB absorbance 405 nm | Potency, µM (top dose mostly 114 µM), inactives show at the top dose activity change, negative = inhibition, hits mostly inhibitors; further: on the % scale 0 is the no-effect control and ±100 the full control effect; nearly all actives have a fitted effect of over 60% in size
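First, TGR (20 nM dispensed) and NADPH were mixed with compound. Second, a 15 min room-temperature incubation followed. Third, further NADPH and then DTNB were added to start the reaction. Finally, TNB absorbance was monitored kinetically.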
NS1 function inh: blocks influenza NS1 protein function; Potency, µM (top dose mostly 46.1 µM), without a hit: top-dose activity, positive = more growth; actives 0.4% (n = 270,000); calls by dose curve; further: actives are rising curves; nearly all actives have a fitted effect of over 50% in size
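Growth recovery, yeast-based: influenza A NS1 expressed in S. cerevisiae causes slow growth, and suppressors are detected by OD600. The parent strain without NS1 is used as positive control.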
FBPA Giardia inh: inhibitors of Giardia lamblia fructose-1,6-bisphosphate aldolase. A8B2U2. purified Giardia FBPA. Potency, µM (series often up to 59.6 µM), without a hit: at the highest dose activity, negative = inhibition, actives largely listed as inhibitors. actives 0.71% (n = 290,000); further: on the % scale 0 is the no-effect control and ±100 the full control effect; nearly all actives have a fitted effect of over 55% in size
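40 nM FBPA preincubated 10 min at RT with compound (up to 57.5 uM final), then substrate plus GAPDH/TPI/NAD/arsenate coupling and diaphorase/resazurin added. Fluorescence read after 20 min at RT, 525/598 nm.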
LmPK inhibitor: LmPK (Leishmania mexicana) enzyme inhibition; purified LmPK, Kinase-Glo ATP luminescence, 1 h; Q27686; actives 0.37% (n = 290,000); Potency, µM (series often up to 57.5 µM), for the others: at the highest dose activity change, negative = inhibition, usual class: inhibitors; further: on the % scale 0 is the no-effect control and ±100 the full control effect
Target sequence (Q27686 whole entry, looked up): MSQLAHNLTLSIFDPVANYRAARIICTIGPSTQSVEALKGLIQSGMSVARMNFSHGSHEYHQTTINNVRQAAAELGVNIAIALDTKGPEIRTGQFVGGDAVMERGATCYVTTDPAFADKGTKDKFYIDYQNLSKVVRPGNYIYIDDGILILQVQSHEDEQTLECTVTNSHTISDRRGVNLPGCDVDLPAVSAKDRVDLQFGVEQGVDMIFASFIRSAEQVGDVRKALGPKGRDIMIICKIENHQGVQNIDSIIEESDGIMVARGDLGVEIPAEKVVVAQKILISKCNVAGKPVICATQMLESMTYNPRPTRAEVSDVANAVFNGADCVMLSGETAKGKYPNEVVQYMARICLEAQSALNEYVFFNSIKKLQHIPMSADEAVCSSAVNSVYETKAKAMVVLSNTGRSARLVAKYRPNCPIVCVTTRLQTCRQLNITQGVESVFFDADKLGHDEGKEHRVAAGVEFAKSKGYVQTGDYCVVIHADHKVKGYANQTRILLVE
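Screened at intermediate enzyme activity to detect both inhibitors and activators: LmPK at 0.1 nM, with a 0.5 nM enzyme column as activation reference. PEP 0.5 mM, ADP 0.1 mM; ATP detected by luminescence after 1 h.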
TbPYK inhibitor: blocks Trypanosoma brucei pyruvate kinase; Q57TT1; TbPYK enzyme, Kinase-Glo Plus ATP luminescence, 45 min; Potency, µM (highest dose often 76.8 µM), inactives show at the highest dose activity, negative = inhibition, hits mostly inhibitors; actives 0.12% (n = 410,000); further: on the % scale 0 is the no-effect control and ±100 the full control effect; nearly all actives have a fitted effect of over 50% in size
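Glycolytic pyruvate kinase of T. brucei was incubated with substrate, test compound and 130 uM ADP for 45 minutes at room temperature. Luminescent Kinase-Glo Plus signal was measured after 10 minutes.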
Active calls of the source: *; [ ] = remark or other dose. Hits are enriched below; roughly 3.5% of the tested compounds scored in any of these assays. Unless noted, the call rests on the fitted dose curve; in most records, active means well fitted curve in the direction sought with a large enough effect; inconclusive means small, poorly fitted or top-dose-only effect, or another doubt; inactive means no such curve, though single readings can be large; an effect the other way counts as inactive or inconclusive. Potency means the concentration at half of the fitted maximal effect.

CC(C)(C)c1ccc(/C=C/C(=O)Nc2ccc(S(N)(=O)=O)cc2)cc1 was read as Sm TGR block -1% and TbPYK inhibitor -3%.
`Cc1oc(-c2cccc(Cl)c2)nc1CS(=O)(=O)CC(=O)NC1CC1` gave RE007 growth inh 10%, Sm TGR block 40µM*, NS1 function inh -16%, FBPA Giardia inh 15%, LmPK inhibitor -4% and TbPYK inhibitor 6%.
Screening CCOC(=O)c1c(C)c(C(=O)NCc2ccc(Cl)cc2)c(C)n1CC returned Sm TGR block -1% and TbPYK inhibitor -3%.
O=C(/C=C/c1ccc2c(c1)OCO2)NCc1ccco1 was read as RE007 growth inh 9%, Sm TGR block 40µM*, NS1 function inh 11%, FBPA Giardia inh -8%, LmPK inhibitor -5% and TbPYK inhibitor 0%.
For Fc1ccccc1/C=N/n1c(C2CCCCC2)n[nH]c1=S the results were RE007 growth inh 7%, Sm TGR block 31%, NS1 function inh -31%, FBPA Giardia inh 6%, LmPK inhibitor -13% and TbPYK inhibitor inconclusive.
For O=C(C=Cc1ccco1)c1cc(Cl)ccc1O the results were RE007 growth inh inconclusive and TbPYK inhibitor -1%.
`CCCOc1cccc(C2c3c(-c4ccccc4O)n[nH]c3C(=O)N2Cc2ccco2)c1` (stereo not given) gave Sm TGR block 14% and TbPYK inhibitor 1%.
Screening CCOC(=O)c1cnn(-c2cccc(F)c2)c1C1CCNCC1 returned Sm TGR block 45µM* and TbPYK inhibitor 6%.
Screening Oc1ccc2c3c1O[C@H]1c4[nH]c5ccccc5c4C[C@]4(O)[C@H](C2)N(CC2CC2)CC[C@@]314 returned FBPA Giardia inh -7%.
Screening Cc1ccc2nsnc2c1NC(=O)CCl returned RE007 growth inh 3%, Sm TGR block 45µM*, NS1 function inh 2%, FBPA Giardia inh 1%, LmPK inhibitor -2% and TbPYK inhibitor -5%.
CCOC(=O)/C(C)=N/Nc1nc(-c2ccc(NC(C)=O)cc2)cs1 was read as RE007 growth inh -14%, Sm TGR block 11µM*, NS1 function inh -2%, FBPA Giardia inh inconclusive, LmPK inhibitor -5% and TbPYK inhibitor -10%.
`S=c1[nH]nc(-c2ccco2)n1/N=C/c1ccccn1` gave Sm TGR block -2%, NS1 function inh 4%, FBPA Giardia inh inconclusive and LmPK inhibitor 3%.
COc1cc(NC(=O)CNC(c2ccccc2)c2ccccc2)cc(OC)c1OC was read as RE007 growth inh -2%, Sm TGR block -8%, NS1 function inh -8%, FBPA Giardia inh 1%, LmPK inhibitor -1% and TbPYK inhibitor -8%.
Screening C=CCn1c(O)c(N=Nc2ccccc2C)c2ccccc21 returned RE007 growth inh 6%, Sm TGR block 18µM*, NS1 function inh -1%, FBPA Giardia inh -27%, LmPK inhibitor 8% and TbPYK inhibitor -20%.
`Cn1c(=O)c2c(-c3ccccc3)n(Cc3ccccn3)cc2n(C)c1=O` gave RE007 growth inh -13%, Sm TGR block 28µM*, NS1 function inh 7%, FBPA Giardia inh -11%, LmPK inhibitor -3% and TbPYK inhibitor -13%.
O=C(O)c1ccc(-c2ccccc2C(F)(F)F)s1 was read as FBPA Giardia inh 19%[89.2 µM].
O=C(O)c1cc(-c2ccco2)nn1-c1ccc(Cl)cc1 was read as RE007 growth inh 10%, Sm TGR block 5µM*, NS1 function inh 7%, FBPA Giardia inh -1%, LmPK inhibitor 14% and TbPYK inhibitor -21%.
For c1cncc(-c2nc(NCc3ccco3)c3ccccc3n2)c1 the results were RE007 growth inh -18%, Sm TGR block 25µM*, NS1 function inh -6%, FBPA Giardia inh -2%, LmPK inhibitor -7% and TbPYK inhibitor 6%.
Screening FC(F)(F)c1ccc(C2[C@H]3CN(Cc4ccc(-c5ccccc5)cc4)[C@H](c4ccccc4)C34CC2(c2ccccc2)C4)cc1 (stereo not given in full) returned RE007 growth inh -13%, Sm TGR block 50µM*, NS1 function inh 9%, FBPA Giardia inh 1%, LmPK inhibitor -1% and TbPYK inhibitor 4%.
`O=C(CN1CCCc2ccccc21)NC(=O)NCc1ccco1` gave RE007 growth inh 15%, Sm TGR block -31%, NS1 function inh 8%, FBPA Giardia inh inconclusive, LmPK inhibitor 11% and TbPYK inhibitor -6%.
Screening NCCNC(=S)S returned NS1 function inh -30%.
`Cc1ccccc1NC1=C/C(=N\S(=O)(=O)c2ccc(C(=O)O)cc2)c2ccccc2C1=O` gave RE007 growth inh inconclusive, Sm TGR block inconclusive, NS1 function inh -5%, FBPA Giardia inh 0.79µM*, LmPK inhibitor 0% and TbPYK inhibitor 3%.
Screening O=C(Cn1ccc(NC(=O)OCc2ccccc2)nc1=O)NCCc1ccccn1 returned RE007 growth inh 2%, Sm TGR block 32µM* and TbPYK inhibitor 3%.
Screening COc1ccc(NC(=O)c2ccc(-c3ccccc3Cl)o2)cc1 returned RE007 growth inh -7%, Sm TGR block -13%, NS1 function inh 8%, FBPA Giardia inh -10%, LmPK inhibitor -2% and TbPYK inhibitor -6%.
Screening C#CCOCCOCCOCCNc1nc(N2CCN(C(=O)CCCCCCCCCCNC(=O)Cn3cc(CCCCCN)nn3)CC2)nc(N2CCN(C(=O)CCCCCCCCCCNC(=O)[C@H]([C@@H](C)CC)n3cc(CCCCCN)nn3)CC2)n1 returned RE007 growth inh 9%, Sm TGR block 45µM* and TbPYK inhibitor 1%.
O=C(C1=C[C@@H](c2ccccc2)C[C@@H](OCc2ccc(CO)cc2)O1)N1CCOCC1 was read as RE007 growth inh 4%, Sm TGR block 45µM*, NS1 function inh 1%, FBPA Giardia inh 7%, LmPK inhibitor -1% and TbPYK inhibitor -5%.
Screening Cc1nc([N+](=O)[O-])c(Br)n1CC(=O)c1ccc(Cl)cc1 returned RE007 growth inh -1%, Sm TGR block 7.1µM*, NS1 function inh -83%, FBPA Giardia inh 1%, LmPK inhibitor 1% and TbPYK inhibitor -5%.
